Calls of active or inactive are those of the source. How the source made its calls: active means hit-call score of the fitted dose curve at least 0.9, where 1 is the maximum; inactive means score below 0.9.
target: Transcription factor E2F1 (Homo sapiens) (UniProt Q01094); assay: ATG_E2F_CIS: Attagene CIS-FACTORIAL HepG2 Assay for human E2F Transcription Factor 1 (AID 2282935); settings: HepG2 Attagene cis-reporter, E2F reporter RNA transcripts; actives raise or lower the signal
Protocol: ATG_CIS is a cell-based, multiplexed-readout assay that uses HepG2, a human liver cell line, with measurements taken at 24 hours after chemical dosing in a 24-well plate.ATG_E2F_CIS is one of 52 assay component(s) measured or calculated from the ATG_CIS assay. It is designed to make measurements of mRNA induction, a form of inducible reporter, as detected with fluorescence intensity signals by Reverse transcription polymerase chain reaction (RT-PCR) and Capillary electrophoresis technology.Data from the assay component ATG_E2F_CIS was analyzed into 1 assay endpoint. This assay endpoint, ATG_E2F_CIS, was analyzed with bidirectional fitting relative to DMSO as the negative control and baseline of activity. Using a type of inducible reporter, measures of mRNA for gain or loss-of-signal activity can be used to understand the reporter gene at the transcription factor-level as they relate to the gene E2F1. Furthermore, this assay endpoint can be referred to as a primary readout, because this assay has produced multiple assay endpoints where this one serves a reporter gene function. To generalize the intended target to other relatable targets, this assay endpoint is annotated to the dna binding intended target family, where the subfamily is E2F transcription factor.
Human liver HepG2 cells are transiently transfected with multiple reporter transcription units (MRTUs) in 6-well plates using FuGene 6 reagent (Roche; 3 ml FuGene/1 mg DNA). The MRTU constructs are regulated by a cis-regulating element (promoter). […] A major difference between the CIS and TRANS system is that in CIS activities of endogenous TFs are measured, whereas the TRANS assay evaluates changes in activities of exogenous, chimeric NR-Gal4 proteins. […] At the end of 24 hour incubation, total RNA was isolated using TriZol reagent (Invitrogen). The isolated RNA is then reverse-transcribed using oligo(dT) primer and Mo-MLV reverse transcriptase (Invitrogen) with DNAse I (Ambion) treatment for 30 min. The one-tenth of the produced cDNA was amplified by PCR using Taq DNA polymerase (Invitrogen) and two reporter sequence-specific primers. The PCR products were fluorescently labeled by primer extension with 6-arboxyfluorescein (6-FAM) 5'-labeled reporter sequence-specific primer (2 min at 95 C, 20 s at 68 C and 10 min at 72 C) and these products were digested with 5U of HpaI (New England Biolabs) for 2h at 37 C. The fragments were purified using Qiaquick PCR columns (Qiagen), analyzed on an ABI 3130xL genetic analyzer (Applied Biosystems) with peak positions identified by using a set of X-rhodamine (ROX)-labeled MapMarker1000 molecular weight standards (BioVentures). The raw capillary electrophoresis data was processed using Attagraph software (Attagene).

Transcription factor E2F1 (Homo sapiens), sequence (Q01094 whole entry, looked up): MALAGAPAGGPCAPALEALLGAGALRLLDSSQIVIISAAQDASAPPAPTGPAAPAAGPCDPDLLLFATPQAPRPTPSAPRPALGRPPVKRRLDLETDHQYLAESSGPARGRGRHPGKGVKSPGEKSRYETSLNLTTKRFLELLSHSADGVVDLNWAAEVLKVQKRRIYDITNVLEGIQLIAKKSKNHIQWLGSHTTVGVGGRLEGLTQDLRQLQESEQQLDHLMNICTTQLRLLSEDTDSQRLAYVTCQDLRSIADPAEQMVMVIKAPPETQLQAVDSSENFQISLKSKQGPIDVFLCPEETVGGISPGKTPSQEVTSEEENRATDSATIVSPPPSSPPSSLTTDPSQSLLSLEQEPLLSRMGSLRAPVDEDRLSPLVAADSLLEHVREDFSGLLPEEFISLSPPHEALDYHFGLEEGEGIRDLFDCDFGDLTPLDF

Structure (SMILES)	outcome	AC50
CCCCc1ccc2ccccc2c1S(=O)(=O)O	inactive	
CC(C)(C)C1CCCCC1O (stereo not given)	inactive	
CC(O)COc1ccccc1 (stereo not given)	inactive	
CCCCC(CC)C(=O)O (stereo not given)	inactive	
COc1cc(OC)nc(NC(=O)NS(=O)(=O)Nc2ccccc2C(=O)N(C)C)n1	inactive	
O=C(O)C(=O)O	inactive	
O=S(=O)(O)C(F)(F)C(F)(F)C(F)(F)C(F)(F)C(F)(F)C(F)(F)C(F)(F)C(F)(F)C(F)(F)C(F)(F)F	inactive	
CCN(CCC#N)c1ccccc1	inactive	
Cc1ccc(C)c(S(=O)(=O)O)c1	inactive	
CCCCCCC(C)(C)C(=O)O	inactive	
CCC(C)c1ccccc1O (stereo not given)	inactive	
C=CC(=O)OCC(CO)(COCC(COC(=O)C=C)(COC(=O)C=C)COC(=O)C=C)COC(=O)C=C		19.6 µM (active)
C=CC(=O)OCCN(CC)CC	inactive	
FC(F)(F)C1(F)C(F)(F)C(F)(F)C(F)(F)C1(F)F	inactive	
O=C(C=C(O)C(F)(F)F)C(F)(F)F	inactive	
c1ccc(CNc2ncnc3c2ncn3C2CCCCO2)cc1 (stereo not given)	inactive	
CCCCC=O	inactive	
CC1COCc2cc3c(cc21)C(C)(C)C(C)C3(C)C (stereo not given)		159 µM (active)
CCc1ccccc1O	inactive	
CCCCCc1ccc(O)cc1	inactive	

Structure (SMILES)	outcome	AC50
c1cnc2c(c1)ccc1cccnc12	inactive	
FC(F)(F)C(F)(F)C(F)(F)Br	inactive	
CCCCCCCC(OC)OC	inactive	
CCCCCCCCCCCC[N+](C)(C)Cc1ccccc1	inactive	
CCOC(=O)c1nc(C(Cl)(Cl)Cl)n(-c2ccc(Cl)cc2Cl)n1		181 µM (active)
CCCC=O	inactive	
CCCCC(CC)C(=O)OCCOCCOCCOCCOC(=O)C(CC)CCCC (stereo not given)	inactive	
C[C@]12CC[C@@H]3c4ccc(O)cc4CC[C@H]3[C@@H]1C[C@@H](O)[C@@H]2O	inactive	
CCCCCCc1ccc(N)cc1	inactive	
c1ccc2c(c1)CCC2	inactive	
CCCCCCOC(=O)c1ccc(O)cc1	inactive	
CCC(C)c1nccnc1OC (stereo not given)	inactive	
CCCCCCCCCCCCOC(=O)c1cc(O)c(O)c(O)c1	inactive	
Cc1cccc2c1ccc1ccccc12	inactive	
C[C@]12CC[C@@H]3c4ccc(O)cc4CC[C@H]3[C@@H]1CC[C@@H]2OC(=O)CCC1CCCC1	inactive	
Cc1cncc(C)c1	inactive	
O=C(NO)c1ccccc1	inactive	
O=S(=O)(O)c1ccc2cc(O)ccc2c1	inactive	
Clc1ccc2c(Cl)ccnc2c1	inactive	
CN(CCO)S(=O)(=O)C(F)(F)C(F)(F)C(F)(F)C(F)(F)C(F)(F)C(F)(F)C(F)(F)C(F)(F)F	inactive	

From PubChem BioAssay (EPA / NIEHS)
